# Among all 5,500 compounds or so, about 2,000 (36%) were called active. Roughly 18% stayed inconclusive and do not appear here. The list shows a part of the results. A number with no mark means an inactive call. No stated cut-off is given here; in the data, active means normalized growth mostly below about 0.91 (no sharp cut-off); inconclusive means no clear call, values can overlap the other calls; inactive means mostly above about 0.92.
# Assay: chemical genetic growth profiling, strain panel (AID 1159580);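 further: tested at 20 µM; growth read once vehicle control cultures reached saturation at 30 °C; 1 = growth at the plate median or of vehicle wells; lower values mean less growth of the strain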
# Details: growth OD
structure (smiles),measurement,setting,value
O=C1C=C2C(=CCOC2O)O1 (stereo unspecified),normalized growth,"S. cerevisiae deletion strains, locus YKL009W, strain mrt4, active compounds read low",0.714 (active)
same,normalized growth,"S. cerevisiae deletion strains, locus YKL068W, active compounds read low",0.904 (active)
same,normalized growth,"S. cerevisiae deletion strains, locus YKL085W, strain MDH1 (second series), active compounds read low",0.868 (active)
same,normalized growth,"S. cerevisiae deletion strains, locus YKL085W, strain MDH1, active compounds read low",0.868 (active)
same,normalized growth,"S. cerevisiae deletion strains, locus YKL160W, strain elf1, active compounds read low",0.736 (active)
same,normalized growth,"S. cerevisiae deletion strains, locus YKL190W, strain CNB1, active compounds read low",0.834 (active)
same,normalized growth,"S. cerevisiae deletion strains, locus YKR001C, strain vps1, active compounds read low",0.541 (active)
same,normalized growth,"S. cerevisiae deletion strains, locus YKR026C, strain gcn3, active compounds read low",0.795 (active)
same,normalized growth,"S. cerevisiae deletion strains, locus YKR091W, strain srl3, active compounds read low",0.885 (active)
same,normalized growth,"S. cerevisiae deletion strains, locus YLL001W, strain dnm1, active compounds read low",0.691 (active)
same,normalized growth,"S. cerevisiae deletion strains, locus YLL026W, active compounds read low",0.769 (active)
same,normalized growth,"S. cerevisiae deletion strains, locus YLL041C, strain sdh2, active compounds read low",0.84 (active)
same,normalized growth,"S. cerevisiae deletion strains, locus YLR027C, strain aat2, active compounds read low",0.727 (active)
same,normalized growth,"S. cerevisiae deletion strains, locus YLR039C, strain RIC1, active compounds read low",0.292 (active)
same,normalized growth,"S. cerevisiae deletion strains, locus YLR058C, strain SHM2, active compounds read low",0.927
same,normalized growth,"S. cerevisiae deletion strains, locus YLR102C, strain apc9, active compounds read low",0.96
same,normalized growth,"S. cerevisiae deletion strains, locus YLR113W, strain HOG1, active compounds read low",0.708 (active)
same,normalized growth,"S. cerevisiae deletion strains, locus YLR221C, strain rsa3, active compounds read low",0.716 (active)
same,normalized growth,"S. cerevisiae deletion strains, locus YLR258W, strain gsy2, active compounds read low",0.794 (active)
same,normalized growth,"S. cerevisiae deletion strains, locus YLR262C, strain YPT6 (second series), active compounds read low",0.337 (active)
same,normalized growth,"S. cerevisiae deletion strains, locus YLR262C, strain YPT6, active compounds read low",0.231 (active)
same,normalized growth,"S. cerevisiae deletion strains, locus YLR268W, strain sec22, active compounds read low",0.794 (active)
same,normalized growth,"S. cerevisiae deletion strains, locus YLR320W, strain mms22, active compounds read low",0.701 (active)
same,normalized growth,"S. cerevisiae deletion strains, locus YLR330W, strain CHS5, active compounds read low",0.87 (active)
same,normalized growth,"S. cerevisiae deletion strains, locus YLR342W, strain FKS1 (second series), active compounds read low",0.774 (active)
same,normalized growth,"S. cerevisiae deletion strains, locus YLR342W, strain FKS1, active compounds read low",0.72 (active)
same,normalized growth,"S. cerevisiae deletion strains, locus YLR357W, strain rsc2, active compounds read low",0.862
same,normalized growth,"S. cerevisiae deletion strains, locus YLR370C, strain arc18, active compounds read low",0.697 (active)
same,normalized growth,"S. cerevisiae deletion strains, locus YLR371W, strain rom2, active compounds read low",0.945
same,normalized growth,"S. cerevisiae deletion strains, locus YLR384C, strain iki3, active compounds read low",0.789 (active)
same,normalized growth,"S. cerevisiae deletion strains, locus YLR418C, strain cdc73, active compounds read low",0.62 (active)
same,normalized growth,"S. cerevisiae deletion strains, locus YML016C, strain PPZ1, active compounds read low",0.953
same,normalized growth,"S. cerevisiae deletion strains, locus YML032C, strain rad52, active compounds read low",0.92
same,normalized growth,"S. cerevisiae deletion strains, locus YML120C, strain ndi1, active compounds read low",0.76 (active)
same,normalized growth,"S. cerevisiae deletion strains, locus YML124C, strain tub3, active compounds read low",0.918 (active)
same,normalized growth,"S. cerevisiae deletion strains, locus YMR058W, strain fet3, active compounds read low",0.328 (active)
same,normalized growth,"S. cerevisiae deletion strains, locus YMR078C, strain ctf18, active compounds read low",0.989
same,normalized growth,"S. cerevisiae deletion strains, locus YMR125W, strain sto1, active compounds read low",0.729 (active)
same,normalized growth,"S. cerevisiae deletion strains, locus YMR129W, active compounds read low",0.836 (active)
same,normalized growth,"S. cerevisiae deletion strains, locus YMR205C, strain PFK2, active compounds read low",0.722 (active)
same,normalized growth,"S. cerevisiae deletion strains, locus YMR223W, strain ubp8, active compounds read low",0.801 (active)
same,normalized growth,"S. cerevisiae deletion strains, locus YMR231W, strain pep5, active compounds read low",0.0886 (active)
same,normalized growth,"S. cerevisiae deletion strains, locus YMR263W, strain SAP30, active compounds read low",0.852 (active)
same,normalized growth,"S. cerevisiae deletion strains, locus YMR307W, strain GAS1, active compounds read low",0.302 (active)
same,normalized growth,"S. cerevisiae deletion strains, locus YNL067W, strain RPL9B, active compounds read low",0.689 (active)
same,normalized growth,"S. cerevisiae deletion strains, locus YNL071W, strain lat1, active compounds read low",0.654 (active)
same,normalized growth,"S. cerevisiae deletion strains, locus YNL128W, strain TEP1, active compounds read low",0.798 (active)
same,normalized growth,"S. cerevisiae deletion strains, locus YNL153C, strain GIM3, active compounds read low",0.664 (active)
same,normalized growth,"S. cerevisiae deletion strains, locus YNL183C, strain NPR1, active compounds read low",0.825 (active)
same,normalized growth,"S. cerevisiae deletion strains, locus YNL209W, strain ssb2, active compounds read low",0.761 (active)
same,normalized growth,"S. cerevisiae deletion strains, locus YNL233W, strain BNI4, active compounds read low",0.81 (active)
same,normalized growth,"S. cerevisiae deletion strains, locus YNL248C, strain rpa49, active compounds read low",0.701 (active)
same,normalized growth,"S. cerevisiae deletion strains, locus YNL250W, strain rad50, active compounds read low",0.903
same,normalized growth,"S. cerevisiae deletion strains, locus YNL271C, strain bni1, active compounds read low",0.92
same,normalized growth,"S. cerevisiae deletion strains, locus YNL298W, strain CLA4, active compounds read low",0.842 (active)
same,normalized growth,"S. cerevisiae deletion strains, locus YNL307C, strain MCK1, active compounds read low",0.748 (active)
same,normalized growth,"S. cerevisiae deletion strains, locus YNL322C, strain KRE1 (second series), active compounds read low",0.911
same,normalized growth,"S. cerevisiae deletion strains, locus YNL322C, strain KRE1, active compounds read low",0.815 (active)
same,normalized growth,"S. cerevisiae deletion strains, locus YNR049C, strain mso1, active compounds read low",0.812 (active)
same,normalized growth,"S. cerevisiae deletion strains, locus YNR052C, strain pop2, active compounds read low",0.83 (active)
same,normalized growth,"S. cerevisiae deletion strains, locus YOL006C, strain TOP1, active compounds read low",0.632
same,normalized growth,"S. cerevisiae deletion strains, locus YOL012C, strain htz1",0.714
same,normalized growth,"S. cerevisiae deletion strains, locus YOL147C, strain pex11, active compounds read low",0.984
same,normalized growth,"S. cerevisiae deletion strains, locus YOR001W, strain rrp6, active compounds read low",0.638 (active)
same,normalized growth,"S. cerevisiae deletion strains, locus YOR061W, strain CKA2, active compounds read low",0.929
same,normalized growth,"S. cerevisiae deletion strains, locus YOR069W, strain VPS5, active compounds read low",0.862 (active)
same,normalized growth,"S. cerevisiae deletion strains, locus YOR070C, strain gyp1, active compounds read low",0.794 (active)
same,normalized growth,"S. cerevisiae deletion strains, locus YOR080W, strain dia2, active compounds read low",0.864 (active)
same,normalized growth,"S. cerevisiae deletion strains, locus YOR083W, strain WHI5, active compounds read low",0.662 (active)
same,normalized growth,"S. cerevisiae deletion strains, locus YOR106W, strain vam3, active compounds read low",0.522 (active)
same,normalized growth,"S. cerevisiae deletion strains, locus YOR136W, strain idh2, active compounds read low",0.896 (active)
same,normalized growth,"S. cerevisiae deletion strains, locus YOR144C, strain elg1, active compounds read low",0.966
same,normalized growth,"S. cerevisiae deletion strains, locus YOR184W, strain ser1, active compounds read low",0.719 (active)
same,normalized growth,"S. cerevisiae deletion strains, locus YOR231W, strain MKK1, active compounds read low",0.877
same,normalized growth,"S. cerevisiae deletion strains, locus YOR265W, strain rbl2, active compounds read low",0.792 (active)
same,normalized growth,"S. cerevisiae deletion strains, locus YOR270C, strain vph1, active compounds read low",0.506 (active)
same,normalized growth,"S. cerevisiae deletion strains, locus YOR290C, strain snf2, active compounds read low",0.86 (active)
same,normalized growth,"S. cerevisiae deletion strains, locus YOR316C, strain cot1, active compounds read low",0.951
same,normalized growth,"S. cerevisiae deletion strains, locus YPL051W, strain arl3, active compounds read low",0.607 (active)
same,normalized growth,"S. cerevisiae deletion strains, locus YPL055C, strain LGE1, active compounds read low",0.601 (active)
same,normalized growth,"S. cerevisiae deletion strains, locus YPL078C, strain atp4, active compounds read low",0.615 (active)
same,normalized growth,"S. cerevisiae deletion strains, locus YPL106C, strain sse1, active compounds read low",0.542 (active)
same,normalized growth,"S. cerevisiae deletion strains, locus YPL240C, strain hsp82, active compounds read low",0.852 (active)
same,normalized growth,"S. cerevisiae deletion strains, locus YPL241C, strain CIN2, active compounds read low",0.921 (active)
same,normalized growth,"S. cerevisiae deletion strains, locus YPL256C, strain CLN2, active compounds read low",0.809 (active)
same,normalized growth,"S. cerevisiae deletion strains, locus YPR119W, strain clb2, active compounds read low",0.965
same,normalized growth,"S. cerevisiae deletion strains, locus YPR141C, strain kar3, active compounds read low",0.898 (active)
same,normalized growth,"S. cerevisiae deletion strains, locus YPR163C, strain tif3, active compounds read low",0.823 (active)
same,normalized growth,"S. cerevisiae deletion strains, locus YPR167C, strain met16, active compounds read low",0.937
same,normalized growth,"S. cerevisiae deletion strains, strain wtn01, active compounds read low",0.76 (active)
same,normalized growth,"S. cerevisiae strains, strain wild type, active compounds read low",0.78 (active)

# From PubChem BioAssay AID1159580 (chemical genetic matrix, 2015)
